# Laboratory results taken from PubChem BioAssay (NCI).
# Compounds without any hit were thinned out: in the full panel of roughly 79,000, 15% have a hit. Values without a mark were called inactive. Calls of active or inactive are those of the source. No stated cut-off is given here; in the data, active means growth inhibition above about 70%; inactive means the rest.
# Legend:
# [1] = NCI Yeast Anticancer Drug Screen. Data for the rad50 strain (AID 155);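 further: 0% = growth of vehicle-only cultures of the same strain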; conditions: S. cerevisiae rad50 strain growth inhibition, stronger effect = higher value
# Procedure, shortened: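 Vehicle-treated cultures provide the reference for the growth inhibition reported for compound-exposed, repair-deficient yeast.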
# [2] = NCI Yeast Anticancer Drug Screen. Data for the mec2-1 strain (AID 157); conditions: S. cerevisiae mec2-1 strain, stronger effect = higher value
# Procedure, shortened: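 Yeast mec2-1 mutant treated with compound. Readout: growth inhibition vs vehicle controls.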
# [3] = NCI Yeast Anticancer Drug Screen. Data for the sgs1 mgt1 strain (AID 161);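 further: 0% = growth of cultures given vehicle only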; conditions: S. cerevisiae sgs1 mgt1 strain, stronger effect = higher value
# Procedure, shortened: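 Mutant yeast exposed to compound; growth scored against vehicle-only wells.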
# [4] = NCI Yeast Anticancer Drug Screen. Data for the cln2 rad14 strain (AID 165);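 further: 0% = growth equal to vehicle treated cultures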; conditions: S. cerevisiae cln2 rad14 strain, stronger effect = higher value
# Procedure, shortened: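 cln2 rad14 yeast strain; compound exposure; growth inhibition read vs vehicle controls.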
# [5] = NCI Yeast Anticancer Drug Screen. Data for the bub3 strain (AID 167); conditions: S. cerevisiae bub3 mutant strain, stronger effect = higher value
# Procedure, shortened: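 Mutant yeast screening strain plus compound; vehicle-treated cultures serve as the 0% inhibition reference.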
# [6] = NCI Yeast Anticancer Drug Screen. Data for the mlh1 rad18 strain (AID 175); conditions: S. cerevisiae mlh1 rad18 strain growth inhibition, stronger effect = higher value
# Procedure, shortened: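 Yeast w/ defined DNA-repair lesions; compound exposure; growth vs vehicle controls → % inhibition.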
# [7] = at 5.0 µM (retest, dose inferred, filed as 0.5)
# [8] = at 50.0 µM (retest, dose inferred, filed as 5.0)
SMILES,"growth inhibition [1, 7]","growth inhibition [1, 8]",growth inhibition ([1]; at 50.0 µM),"growth inhibition [2, 7]","growth inhibition [2, 8]",growth inhibition ([2]; at 50.0 µM),"growth inhibition [3, 7]","growth inhibition [3, 8]",growth inhibition ([3]; at 50.0 µM),"growth inhibition [4, 7]","growth inhibition [4, 8]",growth inhibition ([4]; at 50.0 µM),"growth inhibition [5, 7]","growth inhibition [5, 8]",growth inhibition ([5]; at 50.0 µM),"growth inhibition [6, 7]","growth inhibition [6, 8]",growth inhibition ([6]; at 50.0 µM)
O=c1ccnc(Sc2ccc([N+](=O)[O-])cc2[N+](=O)[O-])[nH]1,16%,94% (active),47.2%,8%,94% (active),54.6%,2%,87% (active),84% (active),1%,74% (active),59.1%,-1%,92% (active),52.5%,2%,93% (active),49.6%
O=C(NCc1ccc(F)cc1)c1ccc(C(=O)NCc2ccc(F)cc2)cc1,1%,-4%,-6.6%,-19%,21%,-4.05%,-13%,2%,-13.1%,2%,6%,58.4%,1%,7%,-6.9%,-8%,-20%,-10.1%
C[n+]1c(-c2ccc(/C=N\NC(=O)c3ccc(C(=O)N/N=C/c4ccc(-c5cn6ccsc6[n+]5C)cc4)cc3)cc2)cn2ccsc21,65%,98% (active),90.6% (active),81% (active),98% (active),86.7% (active),72% (active),98% (active),84.5% (active),27%,98% (active),86.7% (active),86% (active),98% (active),83.8% (active),88% (active),97% (active),91.5% (active)
Nc1ccc(S(=O)(=O)NCc2nccs2)cc1,-5%,81% (active),17.9%,14%,58%,50%,2%,53%,28.4%,-7%,60%,47.4%,37%,80% (active),31.7%,11%,87% (active),70.5% (active)
CN(C)CCCCCNc1c2ccccc2nc2cccc([N+](=O)[O-])c12,73% (active),95% (active),90% (active),52%,97% (active),91.2% (active),29%,33%,89.2% (active),37%,62%,92.3% (active),23%,47%,89% (active),78% (active),96% (active),87.7% (active)
CCCCCCCSCc1nc2ccccc2c(C)[n+]1[O-],2%,99% (active),96.7% (active),3%,98% (active),95.8% (active),0%,98% (active),95.8% (active),-3%,98% (active),94.8% (active),-2%,99% (active),98% (active),3%,98% (active),97.5% (active)
C[N+]1(C)CCCC(OCCCCCCCCCCCCCCOC2CCC[N+](C)(C)C2)C1 (stereo not given),14%,95% (active),87.9% (active),34%,98% (active),80.5% (active),35%,97% (active),98.8% (active),37%,92% (active),98.2% (active),37%,94% (active),97.6% (active),77% (active),97% (active),99% (active)
CC12C(=O)N(CC(=O)O)C(=O)C1(C)C1c3ccccc3C2c2ccc3ccccc3c21 (stereo not given),7%,97% (active),98.7% (active),1%,98% (active),95.9% (active),2%,98% (active),99% (active),-8%,99% (active),99% (active),1%,96% (active),95.6% (active),0%,98% (active),95.8% (active)
S=c1[nH]nc(Nc2ccccc2Cl)s1,17%,3%,57.5%,-21%,-8%,32.4%,-4%,15%,79.8% (active),23%,22%,43.2%,1%,19%,57%,-7%,-8%,47.9%
CCCCCCCCCCCCCCC[N+]1(CC)CCCCC1,99% (active),99% (active),90.3% (active),97% (active),99% (active),90.8% (active),99% (active),99% (active),91.7% (active),99% (active),99% (active),90% (active),98% (active),99% (active),90.5% (active),98% (active),99% (active),89.2% (active)
